The values that follow come from PubChem BioAssay (NCATS).

Records with an inconclusive call do not appear. Entries that show only a call come without a potency. The source made the active and inactive calls. The call rests on the fitted dose curve; in most records, active means well fitted inhibition curve with a large enough effect; inconclusive means small, poorly fitted or top-dose-only effect; inactive means flat fitted curve, though single readings scatter.
Potency means the concentration at half of the fitted maximal effect.

Sequence of Voltage-gated inwardly rectifying potassium channel KCNH2 (Homo sapiens) (Q12809 whole entry, looked up): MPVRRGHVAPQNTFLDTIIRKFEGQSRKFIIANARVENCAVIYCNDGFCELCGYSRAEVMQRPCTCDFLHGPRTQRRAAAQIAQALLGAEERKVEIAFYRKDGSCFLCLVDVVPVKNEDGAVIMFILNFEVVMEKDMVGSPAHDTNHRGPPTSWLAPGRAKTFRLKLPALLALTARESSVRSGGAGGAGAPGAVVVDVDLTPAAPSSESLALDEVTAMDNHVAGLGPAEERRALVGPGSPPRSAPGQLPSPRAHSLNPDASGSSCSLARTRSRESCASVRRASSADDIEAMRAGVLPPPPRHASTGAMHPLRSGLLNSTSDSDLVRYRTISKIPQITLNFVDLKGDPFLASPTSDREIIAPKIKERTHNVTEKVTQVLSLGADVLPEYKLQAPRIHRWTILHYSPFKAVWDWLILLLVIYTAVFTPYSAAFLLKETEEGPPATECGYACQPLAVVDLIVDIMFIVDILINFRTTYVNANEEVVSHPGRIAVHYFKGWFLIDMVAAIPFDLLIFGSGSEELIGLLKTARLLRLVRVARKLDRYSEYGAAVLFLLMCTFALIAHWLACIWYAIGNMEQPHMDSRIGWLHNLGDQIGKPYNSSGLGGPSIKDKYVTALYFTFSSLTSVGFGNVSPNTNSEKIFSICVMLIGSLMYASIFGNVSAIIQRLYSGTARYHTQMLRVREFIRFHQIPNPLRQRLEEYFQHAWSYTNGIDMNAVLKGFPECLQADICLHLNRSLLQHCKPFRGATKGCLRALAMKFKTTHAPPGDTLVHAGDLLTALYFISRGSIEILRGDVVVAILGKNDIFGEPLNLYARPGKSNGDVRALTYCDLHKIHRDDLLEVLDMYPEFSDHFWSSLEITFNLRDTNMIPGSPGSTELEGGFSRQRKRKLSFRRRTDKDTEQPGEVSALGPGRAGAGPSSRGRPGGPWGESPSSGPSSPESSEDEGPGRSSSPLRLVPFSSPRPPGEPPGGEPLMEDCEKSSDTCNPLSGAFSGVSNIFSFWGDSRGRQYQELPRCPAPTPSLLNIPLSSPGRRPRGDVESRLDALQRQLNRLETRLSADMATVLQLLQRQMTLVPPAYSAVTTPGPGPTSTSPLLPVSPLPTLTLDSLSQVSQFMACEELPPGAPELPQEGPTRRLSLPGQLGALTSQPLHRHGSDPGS

The assay addresses Voltage-gated inwardly rectifying potassium channel KCNH2 (Homo sapiens) (UniProt Q12809). Description: qHTS Assay for Small Molecule Inhibitors of the Human hERG Channel Activity (AID 588834).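 Further: lower thallium flux fluorescence means stronger hERG block; nearly all actives have a fitted effect of over 50% in size.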 Particulars: U2OS BacMam hERG, FluxOR thallium flux fluorescence; series mostly up to 46.1 µM. In short, it runs like this: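 Cells were infected with hERG-BacMam virus for 4 hrs at room temperature, grown overnight, then seeded at 2000/well. After dye loading and roughly 10 min compound treatment, thallium influx was triggered and fluorescence recorded.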
Take `O=C(O)/C=C\C(=O)O`: the Potency entry was “inactive”.
Consider `Nc1ccccc1C(=O)O`, for which the Potency result is “inactive”.
Take `NC1=NC(=O)C(c2ccccc2)O1` (configuration not stated): the Potency entry was “inactive”.
The entry for `C[C@@H]1O[C@@H]1P(=O)(O)O` is “inactive”.
The same measure for `O=C1c2ccccc2C(=O)c2ccccc21`: “inactive”; for `CCC(C)(C)c1ccc(O)cc1`: “inactive”; for `COP(=S)(OC)SCN1C(=O)c2ccccc2C1=O`: “inactive”.
The same measure for `NC(=O)CS(=O)C(c1ccccc1)c1ccccc1` (configuration not stated): “inactive”; for `CC(=O)OCC1=C(C(=O)O)N2C(=O)[C@@H](N)[C@H]2SC1`: “inactive”.
`CN=C1CN(O)C(c2ccccc2)=c2cc(Cl)ccc2=N1`: the Potency entry is “inactive”.
The entry for `CC(C)c1c(CN(C)C(C)Cc2ccccc2)n(C)n(-c2ccccc2)c1=O` (configuration not stated) is “inactive”; for `CC(C)(C)NCC(O)c1cc(Cl)c(N)c(C(F)(F)F)c1` (configuration not stated) it is “inactive”.
The same measure for `O=[N+]([O-])O[C@H]1CO[C@H]2[C@@H]1OC[C@H]2O[N+](=O)[O-]`: “inactive”.
The figure for `CN1C[C@H](C(=O)N[C@]2(C)O[C@@]3(O)[C@@H]4CCCN4C(=O)[C@H](Cc4ccccc4)N3C2=O)C=C2c3cccc4[nH]cc(c34)C[C@H]21` is 12.6 µM (active).
For `Nc1nc(N)nc(NC2CC2)n1`, the Potency entry was “inactive”.
The same measure for `CN1C(=O)NC(=O)C(C)(C2=CCCCC2)C1=O` (configuration not stated): “inactive”; for `CCOP(=S)(OCC)Oc1ccc2c(C)c(Cl)c(=O)oc2c1`: “inactive”; for `CC(=O)NC1CCSC1=O` (configuration not stated): “inactive”.
The entry for `CCC1(c2ccccc2)C(=O)N(COC)C(=O)N(COC)C1=O` is “inactive”; for `CC(C)C[C@H](CN)CC(=O)O` it is “inactive”.
The entry for `CCCCCN(C)CCC(O)(P(=O)(O)O)P(=O)(O)O` is “inactive”.
As to `C[C@]1(O)CC[C@H]2[C@@H]3CCC4=CC(=O)CC[C@]4(C)[C@@]3(F)[C@@H](O)C[C@@]21C`, the Potency entry was “inactive”.
